Most compounds without a hit are left out; they make up all but 7.9% or so of the library.
HT1080 IDH1KD tx = toxicity to HT-1080 IDH1 knockdown cells (counter line); actives 2% (n = 360,000); HT-1080 IDH1 knockdown viability, ATP luminescence, 48 h; AID 686971; Potency, µM (titrated, usually from 46.1 µM), for inactives: at the top dose activity, negative = toxicity, usual class: cytotoxic;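 further: 0% = DMSO wells and -100% = cell-free medium wells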
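CellTiter-Glo luminescence after 48 h compound exposure at 37 degrees C of IDH1-knockdown HT-1080 cells in 5% FBS RPMI. %Activity scaled between DMSO wells and cell-free media wells, with curves fitted and assigned curve classes.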
SW480 rereplic = induces DNA re-replication in SW480 colon adenocarcinoma cells; SW480 DNA re-replication, Hoechst DNA content imaging, 48 h; Potency, µM (top dose mostly 46.1 µM), for the others: at the highest dose re-replication activation, actives largely listed as activators; actives 1.8% (n = 340,000); AID 624297; further: % of control where 0% means no effect; nearly all actives have a fitted effect of over 55% in size
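DNA re-replication was detected as more nuclei of elevated Hoechst intensity after 48 hr exposure to compound (23 nL pinned per well of 250 cells).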
MCF10A rerep = induces DNA re-replication in MCF 10a normal breast cells; MCF 10A DNA re-replication, Hoechst nuclear intensity, 48 h; Potency, µM (titrated, usually from 46.1 µM), inactives show at the top dose activity, positive = re-replication, most hits filed as activators; actives 2.9% (n = 350,000); further: % of control where 0% means no effect; nearly all actives have a fitted effect of over 50% in size
KB-3-1 tox = kills parental KB-3-1 adenocarcinoma cells; AID 1347075; actives 1.4% (n = 400,000); Potency, µM (top dose mostly 46.1 µM), most hits filed as cytotoxic; KB-3-1 viability, CellTiter-Glo ATP luminescence, 72 h; further: on the % scale 0 is the no-effect control and ±100 the full control effect; nearly all actives have a fitted effect of over 60% in size
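Multi-concentration cytotoxicity screen in KB-3-1 cells grown in DMEM lacking phenol red with 10% FBS. After 72 h at 37 °C with compound, ATP-dependent luminescence was recorded.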
HT1080NT lethal = kills 2HG-producing HT-1080-NT fibrosarcoma cells | HT-1080-NT fibrosarcoma viability, CellTiter-Glo ATP luminescence, 48 h | actives 1.6% (n = 360,000) | Potency, µM (highest dose often 46.1 µM), inactives show top-dose activity, negative = less viability, actives largely listed as cytotoxic;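 further: NT is the 2HG producing partner of a matched IDH1 knockdown line; 0% = DMSO-treated cells and -100% = media-only wells without cells; nearly all actives have a fitted effect of over 55% in size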
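Compounds were tested in concentration-response format on HT-1080-NT cells for 48 hours at 37 degrees C. Cell viability came from CellTiter-Glo luminescence; curves were classified by r2, response magnitude and activity.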
KB-V1 cytotox = kills drug-selected multidrug resistant KB-V1 cells; actives 3.4% (n = 400,000); KB-V1 MDR cells viability, CellTiter-Glo, 72 h; AID 1347076; Potency, µM (series often up to 46.1 µM), hits mostly cytotoxic; further: on the % scale 0 is the no-effect control and ±100 the full control effect; nearly all actives have a fitted effect of over 60% in size
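qHTS viability screen in drug-selected KB-V1 MDR cells: 72 h compound treatment at 37 degrees C, ATP luminescence end point.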
An asterisk follows results filed as active; i = inactive; ? = inconclusive; · = not tested or not shown. The call rests on the fitted dose curve; in most records, active means well fitted curve in the direction sought with a large enough effect; inconclusive means small, poorly fitted or top-dose-only effect, or another doubt; inactive means no such curve, though single readings can be large; an effect the other way counts as inactive or inconclusive. Potency means the concentration at half of the fitted maximal effect.

SMILES	HT1080 IDH1KD tx	SW480 rereplic	MCF10A rerep	KB-3-1 tox	HT1080NT lethal	KB-V1 cytotox
S=C(Nc1ccccc1Cl)N1CCN(c2ccccn2)CC1	-16.5%	-5.5%	2.3%	i	-14.6%	i
O=C(CSc1cccc[n+]1[O-])Nc1ccccc1Oc1ccccc1	6.51µM*	?	-1.0%	i	8.2µM*	?
Cc1ccc(CCNS(=O)(=O)c2ccc3c(c2)CC(C)N3C(=O)C2CCC2)cc1 (stereo not given)	·	·	·	i	·	i
CCOC(=O)N1CCC(NC(=O)c2cc(S(=O)(=O)N3CCc4ccccc43)cn2C)CC1	-2.6%	-0.5%	-0.1%	?	4.1%	3.26µM*
Cc1cccn2c(=O)c3cc(C(=O)NC4CCCCC4C)n(C)c3nc12 (stereo not given)	0.7%	20.6µM*	14.6µM*	i	0.4%	i
COc1ccc2c(c1)O[C@@H](c1cccc(C(F)(F)F)c1)[C@H](O)C2=O	·	20.6µM*	6.7%	·	·	·
COc1ccc(N2C(=O)CSC23C(=O)N(CC(=O)NCCc2ccccc2)c2ccccc23)cc1 (stereo not given)	·	·	·	i	·	i
Cc1ccc(S(=O)(=O)N2[C@H](CC(=O)OCc3ccccc3)OC[C@@H]2C(C)C)cc1	-16.4%	·	·	i	-21.1%	i
CN(C(=O)COC(=O)c1nc(Cl)c(Cl)c(Cl)c1Cl)C1CCS(=O)(=O)C1 (stereo not given)	5.8µM*	?	3.66µM*	?	16.4µM*	?
OCC1OC(n2cnc3c(SCc4ccccc4)ncnc32)C(O)C1O (stereo not given)	23.1µM*	0.1%	?	i	7.31µM*	?
Cc1cccc(Cn2c(CNC(=O)c3ccccc3)nc3ccccc32)c1	·	·	·	i	·	i
COc1ccc(-c2c(C(F)(F)F)[nH]n3c(=O)cc(-c4ccccc4)nc23)cc1	?	29.1µM*	2.59µM*	i	3.8%	?
O=C(CSc1nnc(-c2ccc(Cl)cc2)o1)Nc1ccc(F)cc1	·	·	·	?	·	i
COc1ccc(-c2nnc(SCC(=O)Nc3ccc(C)c(Cl)c3)nc2-c2ccc(OC)c(OC)c2)cc1OC	·	·	·	i	·	i
Brc1ccc2[nH]c3c(NCc4ccccn4)ncnc3c2c1	16.4µM*	0.0%	11.9%	i	?	?
Cc1cccc(NC(=O)CS(=O)(=O)c2cccc3nsnc23)c1	·	·	·	i	·	i
Cc1ccc(N=C2C(=O)Nc3ccccc32)cc1	0.7%	-11.8%	1.5%	i	-0.8%	i
Cc1ccsc1C1NC(=O)c2c(sc3c2CCCC3)N1 (stereo not given)	8.3%	-2.5%	?	i	9.0%	14.6µM*
O=C(c1ccc2c(=O)n(Cc3ccco3)c(=S)[nH]c2c1)N1CCN(Cc2ccc3c(c2)OCO3)CC1	-11.4%	·	·	·	-10.0%	·
Cc1ccsc1-c1cc2nc(NCCCN(C)C)n(C)c(=O)c2s1	?	·	·	i	5.8µM*	i
Cc1c(C(=O)C(=O)N2CCCc3ccccc32)c2ccccc2n1C	?	?	?	?	8.2µM*	?
Cc1ccc(-n2c(=O)c3c(cnn3C)n(CC(=O)Nc3cccc(C)c3)c2=O)cc1	·	·	·	i	·	i
Cc1ccc(CSC2=Nc3ccccc3C3=NC(CCC(=O)NC4CCCCC4)C(=O)N23)cc1 (stereo not given)	·	·	·	?	·	i
COC(=O)/C=C/c1ccsc1NC(C)=O	19.0%	9.2µM*	1.2%	i	20.5%	i
COc1cc(C(=O)/C=C/Nc2ccc(NC(C)=O)cc2)cc(OC)c1OC	18.4µM*	2.4%	13µM*	i	?	20.6µM*
COCCCNC(=O)c1c(NC(=O)c2nc(S(C)(=O)=O)ncc2Cl)sc2c1CCCC2	·	·	·	i	·	i
CC(=O)c1cccc(NC(=S)NC(=O)c2cccc(C)c2)c1	-0.2%	-8.3%	-0.8%	?	2.4%	18.4µM*

Compound activity: PubChem, National Center for Advancing Translational Sciences (NCATS)
